39 molecules from PubChem BioAssay (NCI) can be followed below.

This is part of a sample that, as a whole, favours compounds with a hit. Of some 83,000 tested, about 20% had one in any assay.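 How to read the values: 0–100, growth inhibition (40 = 60% inhibited); 0, no net growth; -100 to 0, cell death (-40 = 40% of starting cells died; -100 = all dead).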 Unmarked numbers belong to inactive results. Active and inactive are the calls of the source. Rule for the calls: active = growth percent below 10; inactive = the rest.

One assay concerns SW-620 colon. Kind of assay: NCI-60 one-dose screen, 48 h (100 = growth as untreated, 0 = no growth, -100 = all killed). Particulars: 10 µM unless noted.
Turning to `CCSc1nnc(Nc2ccc(C(C)C)cc2)s1`, the growth is 84.1%.

`O=C(Cc1c(F)cccc1Cl)Nc1ccc(S(=O)(=O)Nc2ncccn2)cc1`: the growth was 102%.

`CC1(C)OC2COC3(C(=O)O)OC(C)(C)OC3C2O1` (stereo not drawn): the growth was 98.2%.

`COc1cc(-n2nc(C(=O)Nc3ccc(C(=O)O)cc3)nc2-c2ccccc2)cc(OC)c1OC`: the growth was 101%.

Turning to `CN1CCN(CCCOc2ccc3nc(Nc4ccc(C(F)(F)F)c(Cl)c4)ccc3c2)CC1`, the growth is -70.4% (active).

As for `COc1ccc(S(=O)(=O)NCCNc2nccc(-c3c(-c4ccccc4)nc4sccn34)n2)cc1`, the growth was 36.5%.

In the case of `O=c1[nH]c(-c2cn(-c3ccc(Cl)cc3)nn2)nc2ccccc12`, the growth is 94.4%.

Regarding `COc1ccc(S(=O)(=O)Nc2cc(/C=C\c3cc(OC)c(OC)c(OC)c3)cc(OC)c2OC)cc1OC`, the growth was 25.5%.

Take `COc1ccc(-c2nc3sccn3c2-c2ccnc(NCCNS(=O)(=O)c3ccc(C(F)(F)F)cc3)n2)cc1`: the growth was 33.7%.

For the molecule `CCN(CC)CCSc1c2ccc(Cl)cc2nc2ccc(OC)cc12`, the growth is 4.29% (active).

In the case of `COc1ncc(-c2ccc3ncnc(Nc4cccc(Cl)c4)c3c2)cc1NS(=O)(=O)CCN1CCOCC1`, the growth is 29.5%.

With `O=c1[nH]c(CN2CCN(c3ccccc3F)CC2)nc2sc3c(c12)CCC3`, the growth was 105%.

With `O=C(Nc1cccc(Cl)c1)c1cc([N+](=O)[O-])ccc1O`, the growth was 58.7%.

For the molecule `Cc1cc(N/C=c2\sc3ncnn3c2=O)no1`, the growth was 98.8%.

In the case of `c1ccc2c(c1)Oc1ccccc1C2C1c2ccccc2Oc2ccccc21`, the growth is 97.7%.

In the case of `CC(C)CCN(CCCNc1c2c(nc3ccccc13)CCCC2)CCC(C)C`, the growth was 79.9%.

Consider `COc1cc(/C=C/C(=O)c2ccccc2O)ccc1OCCCOc1cc2c(cc1OC)C(=O)N1CCC[C@H]1C=N2`, for which the growth is 5.6% (active).

On to `O=C1NC(Cc2c[nH]c3ccccc23)C(=O)N1Cc1ccc(Cl)cc1` (stereo not drawn), for which the growth is 98.4%.

For `COc1ccc(C2CC(c3cccs3)=NN2c2ccc(S(=O)(=O)NC(=O)NCc3cccc(OC)c3)cc2)cc1` (stereo not drawn), the growth is 107%.

For the molecule `CCOC(=O)C1=C(CSC(=S)N(C2CCCCC2)C2CCCCC2)N(C)C(=O)NC1c1ccccc1` (stereo not drawn), the growth is 37.2%.

Take `COc1cccc2nc(Nc3ccc(NC(=O)c4ccc5ncccc5c4)cc3)ccc12`: the growth is 97.7%.

As to `Cc1cc(NC(=O)COC(=O)c2sc3cc(F)ccc3c2Cl)no1`, the growth is 108%.

For the molecule `CC/C=C\C[C@H](O)C/C=C1/C(=O)C(Cl)=C[C@@H]1C/C=C\CCCC(=O)O`, the growth is 2.12% (active).

For the molecule `O=Nc1c(-c2c(O)[nH]c3ccc([N+](=O)[O-])cc23)[nH]c2ccc(O)cc12`, the growth was 3.18% (active).

Take `O=C(Nc1ccc(F)cc1)c1cc([N+](=O)[O-])ccc1O`: the growth was 76.5%.

Consider `Cc1ccc(S(=O)(=O)OCC(=O)Nc2ccc(C(=O)O)c(O)c2)cc1`, for which the growth is 105%.

`Cc1cc(C)c(NC(=O)c2sc3nc4c(cc3c2N)CN(Cc2ccccc2)CC4)c(C)c1`: the growth is 23.7%.

Take `COc1ccc(-c2nnc(COc3ccc(NS(=O)(=O)c4ccc(OC)cc4)cc3F)o2)cc1`: the growth is 94.3%.

In the case of `Cc1ccc2nc(-c3c(CCCO)noc3N)[nH]c(=O)c2c1`, the growth is 103%.

Take `O=[N+]([O-])c1ccc(S(=O)(=O)N2CCN(c3ccnc4cc(Cl)ccc34)CC2)c([N+](=O)[O-])c1`: the growth is 40.5%.

On to `CCN(Cc1ccc(CN(CC)C(=O)C(Cl)(Cl)Cl)cc1)C(=O)C(Cl)(Cl)Cl`, for which the growth was 89%.

On to `COc1ccc(Cn2cc(COc3cc(/C=C/C(=O)c4cc(OC)c(OC)c(OC)c4)ccc3OC)nn2)cc1`, for which the growth was 19.8%.

With `N#CC1=C(N)n2nc(-c3ccncc3)nc2NC1c1cccc2ccccc12` (stereo not drawn), the growth is 100%.

On to `COc1ccc(/C=C/C(=O)c2ccc(B(O)O)cc2)cc1O`, for which the growth is 28.5%.

Regarding `Nc1nc(-c2ccccc2)cs1`, the growth was 108%.

With `NS(=O)(=O)c1ccc(NCC(=O)Nc2ccc(-c3nc4ccccc4s3)cc2)cc1`, the growth was 63.7%.

`COc1cc(Br)c(OC)cc1Br`: the growth is 94.7%.

For `COc1cc(NS(C)(=O)=O)ccc1Nc1c2ccc([N+](=O)[O-])cc2nc2c(C)cccc12`, the growth is 18.8%.

As for `O=C(Nc1ccc(I)cc1)c1cccc([N+](=O)[O-])c1O`, the growth is 21.7%.

For another assay, the system named is MCF7 breast. Described as above. Particulars: 10 µM unless noted.
For `CCSc1nnc(Nc2ccc(C(C)C)cc2)s1`, the growth is 95.2%.

Consider `O=C(Cc1c(F)cccc1Cl)Nc1ccc(S(=O)(=O)Nc2ncccn2)cc1`, for which the growth was 96.2%.

In the case of `CC1(C)OC2COC3(C(=O)O)OC(C)(C)OC3C2O1` (stereo not drawn), the growth is 99.7%.

Consider `COc1cc(-n2nc(C(=O)Nc3ccc(C(=O)O)cc3)nc2-c2ccccc2)cc(OC)c1OC`, for which the growth was 93.5%.

Turning to `CN1CCN(CCCOc2ccc3nc(Nc4ccc(C(F)(F)F)c(Cl)c4)ccc3c2)CC1`, the growth is -69.5% (active).

As for `COc1ccc(S(=O)(=O)NCCNc2nccc(-c3c(-c4ccccc4)nc4sccn34)n2)cc1`, the growth is 4.01% (active).

With `O=c1[nH]c(-c2cn(-c3ccc(Cl)cc3)nn2)nc2ccccc12`, the growth was 99.8%.

As for `COc1ccc(S(=O)(=O)Nc2cc(/C=C\c3cc(OC)c(OC)c(OC)c3)cc(OC)c2OC)cc1OC`, the growth was 18.1%.

As for `COc1ccc(-c2nc3sccn3c2-c2ccnc(NCCNS(=O)(=O)c3ccc(C(F)(F)F)cc3)n2)cc1`, the growth is 8.53% (active).

Turning to `CCN(CC)CCSc1c2ccc(Cl)cc2nc2ccc(OC)cc12`, the growth is 33.8%.

On to `COc1ncc(-c2ccc3ncnc(Nc4cccc(Cl)c4)c3c2)cc1NS(=O)(=O)CCN1CCOCC1`, for which the growth was 7.16% (active).

Consider `O=c1[nH]c(CN2CCN(c3ccccc3F)CC2)nc2sc3c(c12)CCC3`, for which the growth was 107%.

As to `O=C(Nc1cccc(Cl)c1)c1cc([N+](=O)[O-])ccc1O`, the growth was 42.9%.

On to `Cc1cc(N/C=c2\sc3ncnn3c2=O)no1`, for which the growth is 86.1%.

Consider `c1ccc2c(c1)Oc1ccccc1C2C1c2ccccc2Oc2ccccc21`, for which the growth is 95.4%.

Take `CC(C)CCN(CCCNc1c2c(nc3ccccc13)CCCC2)CCC(C)C`: the growth was 69.9%.

As to `COc1cc(/C=C/C(=O)c2ccccc2O)ccc1OCCCOc1cc2c(cc1OC)C(=O)N1CCC[C@H]1C=N2`, the growth was -15.1% (active).

With `O=C1NC(Cc2c[nH]c3ccccc23)C(=O)N1Cc1ccc(Cl)cc1` (stereo not drawn), the growth is 98%.

Turning to `COc1ccc(C2CC(c3cccs3)=NN2c2ccc(S(=O)(=O)NC(=O)NCc3cccc(OC)c3)cc2)cc1` (stereo not drawn), the growth is 99%.

As for `CCOC(=O)C1=C(CSC(=S)N(C2CCCCC2)C2CCCCC2)N(C)C(=O)NC1c1ccccc1` (stereo not drawn), the growth is 46.4%.

As to `COc1cccc2nc(Nc3ccc(NC(=O)c4ccc5ncccc5c4)cc3)ccc12`, the growth was 70.3%.

`Cc1cc(NC(=O)COC(=O)c2sc3cc(F)ccc3c2Cl)no1`: the growth was 106%.

Turning to `CC/C=C\C[C@H](O)C/C=C1/C(=O)C(Cl)=C[C@@H]1C/C=C\CCCC(=O)O`, the growth was 26.3%.

Take `O=Nc1c(-c2c(O)[nH]c3ccc([N+](=O)[O-])cc23)[nH]c2ccc(O)cc12`: the growth is 2.75% (active).

Consider `O=C(Nc1ccc(F)cc1)c1cc([N+](=O)[O-])ccc1O`, for which the growth was 61.5%.

On to `Cc1ccc(S(=O)(=O)OCC(=O)Nc2ccc(C(=O)O)c(O)c2)cc1`, for which the growth is 105%.

`Cc1cc(C)c(NC(=O)c2sc3nc4c(cc3c2N)CN(Cc2ccccc2)CC4)c(C)c1`: the growth is 17.6%.

Regarding `COc1ccc(-c2nnc(COc3ccc(NS(=O)(=O)c4ccc(OC)cc4)cc3F)o2)cc1`, the growth was 69.5%.

Consider `Cc1ccc2nc(-c3c(CCCO)noc3N)[nH]c(=O)c2c1`, for which the growth was 88.7%.

On to `O=[N+]([O-])c1ccc(S(=O)(=O)N2CCN(c3ccnc4cc(Cl)ccc34)CC2)c([N+](=O)[O-])c1`, for which the growth is 52.7%.

As for `CCN(Cc1ccc(CN(CC)C(=O)C(Cl)(Cl)Cl)cc1)C(=O)C(Cl)(Cl)Cl`, the growth is 89.2%.

For `COc1ccc(Cn2cc(COc3cc(/C=C/C(=O)c4cc(OC)c(OC)c(OC)c4)ccc3OC)nn2)cc1`, the growth is 21.3%.

As to `N#CC1=C(N)n2nc(-c3ccncc3)nc2NC1c1cccc2ccccc12` (stereo not drawn), the growth is 80.5%.

As for `COc1ccc(/C=C/C(=O)c2ccc(B(O)O)cc2)cc1O`, the growth is 20.2%.

As to `Nc1nc(-c2ccccc2)cs1`, the growth was 94.4%.

Take `NS(=O)(=O)c1ccc(NCC(=O)Nc2ccc(-c3nc4ccccc4s3)cc2)cc1`: the growth is 27.6%.

Consider `COc1cc(Br)c(OC)cc1Br`, for which the growth was 63.1%.

In the case of `COc1cc(NS(C)(=O)=O)ccc1Nc1c2ccc([N+](=O)[O-])cc2nc2c(C)cccc12`, the growth was 15.6%.

As to `O=C(Nc1ccc(I)cc1)c1cccc([N+](=O)[O-])c1O`, the growth is 7.91% (active).
